About 83,000 compounds went through this panel and 20% of them were active in at least one assay; those are over-represented in the sample as a whole.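 Note: values are percent growth. 100 is the growth of untreated cells, values between 100 and 0 indicate rising inhibition; between -100 and 0 indicates cell death.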 Values without a mark were called inactive. Active and inactive are the calls of the source. The calls were made as follows: active = growth percent below 10; inactive = the rest.

In PubChem BioAssay (NCI) one finds growth data, which are given here for 8 compounds.

Some test systems named below: NCI-H23 lung; NCI-H226 lung; NCI-H322M lung; NCI-H460 lung; HOP-92 NSCLC; NCI-H522 lung; A549/ATCC NSCLC; 786-0 renal; COLO 205 colon; DU-145 prostate; K-562 leukemia; MALME-3M melanoma; MDA-MB-231 breast; RXF 393 renal; SF-268 CNS; SF-295 CNS; SF-539 CNS; UACC-257 melanoma; M14 melanoma.
What all share (assay): NCI-60 one-dose screen, 48 h (100 = growth as untreated, 0 = no growth, -100 = all killed)
Conditions in all cases: 10 µM unless noted

Consider `CC(C)NC[C@@H](C(=O)N1CCN(c2ncnc3c2[C@H](C)C[C@H]3O)CC1)c1ccc(Cl)cc1`, for which the growth in the experiment on NCI-H23 lung was 58.7%; in the experiment on NCI-H226 lung, 56.2%; in the experiment with NCI-H322M lung, 55.6%; in the experiment with NCI-H460 lung, 29.3%; with HOP-92 NSCLC it was 2.39% (active); with NCI-H522 lung it was 53%. For the same compound, the growth in the experiment with A549/ATCC NSCLC is 38%; in the experiment with 786-0 renal, 4.37% (active); in the experiment on COLO 205 colon, 20.2%; with DU-145 prostate, 67.8%; in the experiment on K-562 leukemia it was 64.7%; in the experiment with MALME-3M melanoma, 60.1%. For the same compound, the growth in the experiment on MDA-MB-231 breast is 87.6%; in the experiment on RXF 393 renal, -24.8% (active); with SF-268 CNS, 57.7%; in the experiment with SF-295 CNS, 19.9%; in the experiment with SF-539 CNS it was 2.83% (active); in the experiment with UACC-257 melanoma, 42.8%. Further, the growth in the experiment on M14 melanoma was 69.9%.

For `N#Cc1c(C(F)(F)F)cc(Nc2ccc3nc(NCCN4CCCC4)oc3c2)n2c1nc1ccccc12`, the growth in the experiment on NCI-H23 lung is 81%; in the experiment on NCI-H226 lung it was 82.8%; in the experiment on NCI-H322M lung, 87.4%; with NCI-H460 lung, 99.4%; with HOP-92 NSCLC, 51.2%; in the experiment on NCI-H522 lung it was 58.2%. Also, the growth in the experiment on A549/ATCC NSCLC was 56.7%; in the experiment on 786-0 renal, 26.1%; with COLO 205 colon, 38.7%; in the experiment with DU-145 prostate, 89%; in the experiment on K-562 leukemia, 11.8%; with MDA-MB-231 breast, 32.7%. The growth is 55.4% with RXF 393 renal; 78.8% with SF-268 CNS; 74.7% in the experiment on SF-295 CNS; 86.4% in the experiment on SF-539 CNS; 84.4% in the experiment on M14 melanoma.

With `Cc1sc2c(c1C)c(=O)nc1c(-c3nc4ccccc4s3)n[nH]n12`, the growth was 88.7% in the experiment with NCI-H23 lung; 87.4% in the experiment with NCI-H226 lung; 96.2% in the experiment on NCI-H322M lung; 96.7% in the experiment with NCI-H460 lung; 88.7% in the experiment with HOP-92 NSCLC; 90.8% in the experiment on NCI-H522 lung. The growth was 97.2% with A549/ATCC NSCLC; 105% in the experiment on 786-0 renal; 103% in the experiment with COLO 205 colon; 106% in the experiment with DU-145 prostate; 94% in the experiment with K-562 leukemia; 97.1% in the experiment on MALME-3M melanoma. The growth is 87.6% in the experiment on MDA-MB-231 breast; 96.1% in the experiment with SF-268 CNS; 92.3% in the experiment on SF-295 CNS; 96.5% in the experiment with SF-539 CNS; 98.6% in the experiment on M14 melanoma.

Consider `CC(=O)OC1Oc2ccccc2-c2oc(=O)c(-c3cc4ccc(N(C)C)cc4oc3=O)cc21` (centres undefined), for which the growth in the experiment with NCI-H23 lung is 36.4%; with NCI-H226 lung, 55%; in the experiment on NCI-H322M lung, 69.4%; in the experiment on NCI-H460 lung, 75.4%; in the experiment with HOP-92 NSCLC, -3.58% (active); in the experiment with NCI-H522 lung, 6.65% (active). Also, the growth was 61.2% in the experiment with A549/ATCC NSCLC; 55.2% in the experiment on 786-0 renal; 67.3% in the experiment on COLO 205 colon; 19.1% in the experiment with DU-145 prostate; 1.45% (active) with K-562 leukemia; 4.74% (active) with MALME-3M melanoma. In addition, the growth was 59.5% in the experiment on MDA-MB-231 breast; 73.1% in the experiment with SF-268 CNS; 6.73% (active) in the experiment with SF-295 CNS; 69.4% in the experiment with SF-539 CNS; 47.2% in the experiment with M14 melanoma.

On to `CC1(COc2ccc3c(c2)ncn3-c2ccc3cccc(N4CCC(N)CC4)c3n2)COC1`, for which the growth with NCI-H23 lung was 20.6%; with NCI-H226 lung, 19.9%; in the experiment on NCI-H322M lung, 41.1%; with NCI-H460 lung it was -33% (active); in the experiment with HOP-92 NSCLC, 63.3%; in the experiment with NCI-H522 lung it was -36.9% (active). Moreover, the growth in the experiment on A549/ATCC NSCLC is -35.2% (active); with 786-0 renal, -33.2% (active); in the experiment with COLO 205 colon, -66.5% (active); with DU-145 prostate, 15.9%; in the experiment on K-562 leukemia it was 0.523% (active); in the experiment on MALME-3M melanoma it was 20.8%. Moreover, the growth was 4.69% (active) in the experiment with MDA-MB-231 breast; -58.6% (active) with RXF 393 renal; 9.66% (active) in the experiment with SF-268 CNS; 59.8% in the experiment on SF-295 CNS; -82.3% (active) in the experiment with SF-539 CNS; -50.3% (active) in the experiment on UACC-257 melanoma. Further, in the experiment on M14 melanoma, the growth was 2.82% (active).

As for `O=C(c1c(F)ccc(NS(=O)(=O)N2CC[C@@H](F)C2)c1F)c1c[nH]c2ncc(-c3cnc(C4CC4)nc3)cc12`, the growth with NCI-H23 lung was 58.6%; in the experiment with NCI-H226 lung, 62.3%; in the experiment on NCI-H322M lung it was 21.6%; with NCI-H460 lung, 37.3%; with HOP-92 NSCLC, 35.7%; in the experiment on NCI-H522 lung it was 32.5%. Besides, the growth in the experiment on A549/ATCC NSCLC was 33.8%; in the experiment on 786-0 renal, 39.8%; with COLO 205 colon, 0.255% (active); in the experiment with DU-145 prostate it was 49.9%; in the experiment on K-562 leukemia it was 15.8%; in the experiment with MALME-3M melanoma, 0.406% (active). The growth in the experiment with MDA-MB-231 breast is 35.5%; with RXF 393 renal it was 10%; in the experiment on SF-268 CNS, 49.4%; in the experiment on SF-295 CNS it was 42.8%; in the experiment with SF-539 CNS, 53.5%; with UACC-257 melanoma, -21.3% (active).

In the case of `Cn1ncc(Cl)c1-c1cc(C(=O)N[C@H](CN)Cc2ccc(F)c(F)c2)oc1Cl`, the growth with NCI-H23 lung was 11.3%; in the experiment on NCI-H226 lung it was 11.8%; with NCI-H322M lung, 18.8%; in the experiment on NCI-H460 lung it was 2.97% (active); with HOP-92 NSCLC it was -58.5% (active); with NCI-H522 lung, -66.7% (active). The growth in the experiment on A549/ATCC NSCLC is -53.4% (active); in the experiment on 786-0 renal it was -46.7% (active); with COLO 205 colon, -77.9% (active); with DU-145 prostate, 19.1%; in the experiment with K-562 leukemia, -32.7% (active); with MALME-3M melanoma it was -78.6% (active). The growth with MDA-MB-231 breast was -43.8% (active); in the experiment on RXF 393 renal, -52.6% (active); with SF-268 CNS, 23.1%; with SF-295 CNS, -65.8% (active); in the experiment with SF-539 CNS, -75.1% (active); with UACC-257 melanoma, -89.4% (active). Moreover, in the experiment on M14 melanoma, the growth is -78.5% (active).

With `CCN1CCN(c2cc(C)nc(N(CCCNc3ccnc4cc(Cl)ccc34)Cc3ccc4c(c3)OCO4)n2)CC1`, the growth in the experiment on NCI-H23 lung is 36.8%; in the experiment with NCI-H226 lung, 50.7%; in the experiment with NCI-H322M lung, 5.48% (active); in the experiment with NCI-H460 lung, 7.01% (active); in the experiment on HOP-92 NSCLC, -24.9% (active); with NCI-H522 lung, -24.5% (active). Moreover, the growth in the experiment on A549/ATCC NSCLC was 11.5%; with 786-0 renal it was -80.2% (active); with COLO 205 colon, -82.6% (active); in the experiment with DU-145 prostate, 20.1%; in the experiment with K-562 leukemia, -30.4% (active); in the experiment on MALME-3M melanoma it was -82.2% (active). Moreover, the growth with MDA-MB-231 breast is -29.5% (active); with RXF 393 renal, -59% (active); with SF-268 CNS it was -0.704% (active); in the experiment with SF-295 CNS, -70% (active); in the experiment on SF-539 CNS, -88.6% (active); with M14 melanoma, -82.2% (active).
